The list is not random: actives were taken first. Their share in the collection is about 3.2%.
APOBEC3G inh: blocks human APOBEC3G single-stranded DNA deamination. Q9HC16. recombinant A3G, ssDNA deamination FAM/TAMRA fluorescence. inhibition, % at 20 µM. 330,000 tested, 0.28% active. AID 493012;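 active = inhibition of at least 40% at 20 µM, with no more than 30% in the related APOBEC3A deaminase screen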
Target sequence (Q9HC16 whole entry, looked up): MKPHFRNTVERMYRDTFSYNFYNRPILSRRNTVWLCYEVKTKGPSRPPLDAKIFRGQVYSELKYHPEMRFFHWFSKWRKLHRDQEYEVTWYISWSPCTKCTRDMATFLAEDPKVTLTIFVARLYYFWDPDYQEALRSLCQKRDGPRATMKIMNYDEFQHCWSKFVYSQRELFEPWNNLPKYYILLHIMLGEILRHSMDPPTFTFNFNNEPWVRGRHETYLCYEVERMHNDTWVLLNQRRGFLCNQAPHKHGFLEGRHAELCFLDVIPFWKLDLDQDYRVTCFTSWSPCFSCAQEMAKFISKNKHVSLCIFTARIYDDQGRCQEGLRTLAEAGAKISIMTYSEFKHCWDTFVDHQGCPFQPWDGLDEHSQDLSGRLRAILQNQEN
AHR activator: activates the human aryl hydrocarbon receptor | 320,000 tested, 2.5% active | AHR-responsive luciferase reporter cells, luminescence | activation, % at 5 µM | AID 2796 | P35869; in the data active = activation above about 47%
NTR1 ag: NTR1 (human) agonism; activation, % at 20 µM; NTR1-U2OS beta-arrestin-GFP spot imaging, agonist mode; 330,000 tested, 0.17% active; P30989;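 active = activation at or above 40% of the spot to cytoplasm intensity ratio, with at least 20 cells analyzed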
A3A deaminase: inhibitors of human APOBEC3A DNA deaminase; P31941; recombinant A3A, FAM/TAMRA ssDNA deamination fluorescence; inhibition, % at 20 µM; 330,000 tested, 0.41% active;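 active = at least 40% inhibition at 20 µM here, with at most 30% in a related deaminase screen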
Target sequence (P31941 whole entry, looked up): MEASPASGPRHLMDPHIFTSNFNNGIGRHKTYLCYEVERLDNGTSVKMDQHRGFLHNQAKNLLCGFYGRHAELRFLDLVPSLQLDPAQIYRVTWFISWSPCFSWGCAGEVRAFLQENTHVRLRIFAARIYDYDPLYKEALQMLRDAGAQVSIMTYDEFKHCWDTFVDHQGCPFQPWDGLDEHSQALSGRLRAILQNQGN
APOBEC3A confirm: confirmation of human APOBEC3A DNA deaminase inhibitors | shares compounds with A3A deaminase | 1,400 tested, 63% active | inhibition, % at 20 µM | recombinant A3A, ssDNA deaminase UDG fluorescence assay;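 active = inhibition reaching a set limit, 80% of the first screen's cutoff, at 20 µM in any replicate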
UDG A3A counter: UDG inhibition in APOBEC3A counter-screen | shares compounds with A3A deaminase | 1,000 tested, under 10 active | UDG counterscreen, FAM/TAMRA uracil oligo fluorescence | inhibition, % at 20 µM; call rule not given here
Numbers stand for hits; . = inactive; / = no result shown.

SMILES	APOBEC3G inh	AHR activator	NTR1 ag	A3A deaminase	APOBEC3A confirm	UDG A3A counter
CCN(CC(=O)Nc1c(F)cccc1F)C(=O)CCNS(=O)(=O)c1ccc(C)c(C)c1	.	.	.	49	.	.
COc1ccc(-c2nnc(SCC(=O)NC(=O)Cc3ccccc3)n2C)cc1	.	.	.	43	.	/
COC(=O)c1ccccc1NC(=O)c1noc2c1CCC2	.	.	.	59	47	/
COc1ccccc1-c1noc(CCC(=O)NC2CCCC2)n1	.	.	.	45	.	.
CCOC(=O)c1[nH]ncc1CN1CCc2ccc(NC(=O)C3CCCO3)cc2C1 (configuration not stated)	.	.	.	54	.	.
COC(=O)CSc1ncnc2c(C)csc12	.	.	.	.	/	/
O=C(CN(c1cccc([N+](=O)[O-])c1)S(=O)(=O)c1ccccc1)N1CCCCC1	.	.	.	.	/	/
O=C(NC1CCCCC1)N1CCC(c2nc3ccc(Cl)cc3[nH]2)CC1	.	.	.	40	.	.
CCOc1ccc(N(CC(=O)Nc2ccc(C)c(C)c2)S(C)(=O)=O)cc1	.	52	.	46	.	/
O=C(Nc1ncc2c(n1)-c1ccccc1CC2)c1ccccc1	.	.	.	.	/	/
CCCn1nc(NC(=O)COC)c2cc3cc(C)ccc3nc21	.	/	.	53	58	.
CCOc1ccc(NC(=O)CCSc2nnc(C)s2)cc1	.	.	.	.	/	/
O=C(C1CCC1)N1CCN(S(=O)(=O)c2ccc(F)cc2)CC1	.	.	.	46	.	/
Nc1ccc(Nc2nc(-c3cc4ccccc4oc3=O)cs2)cc1	.	.	.	.	/	/
Cc1ccc(NC(=O)CN(C)CC(=O)Nc2ccc(F)c(Cl)c2)cc1	.	.	.	61	.	/
N#C/C(=C\c1ccc(-c2ccc([N+](=O)[O-])cc2Br)o1)C(=O)N1CCN(c2ccccc2)CC1	.	.	.	48	.	/
COc1cc(CN2CCC(n3nccc3NC(=O)C3CC3)CC2)cc(OC)c1	.	.	.	.	/	/
O=C(O)C(Cc1ccc(Cl)cc1)NS(=O)(=O)c1ccc(Cl)cc1 (configuration not stated)	.	.	.	.	/	/
O=C1C2C3C=CC(C3)C2C(=O)N1c1ccncc1 (configuration not stated)	.	.	.	83	.	.
Cc1ccccc1N=C1NC(=O)/C(=C/c2cccn2-c2cccc(C(=O)O)c2)S1	.	/	.	50	43	.
COC(=O)c1ccccc1NC(=O)c1cc[n+](C)cc1	.	.	.	77	57	.
CCc1nc(-c2ccc(C)nc2OC)no1	.	.	.	67	62	.
CCCn1c(SCC(=O)N(C)CC(=O)Nc2ccc(Cl)cc2)n[nH]c1=O	.	.	.	.	/	/
NNc1nc(-c2ccccc2)c2cc(Br)ccc2n1	.	.	.	.	/	/
O=C(COC(=O)c1cc(-c2cccs2)nn1-c1ccccc1)Nc1ccc(F)c([N+](=O)[O-])c1	.	.	.	.	/	/
SMILES	APOBEC3G inh	AHR activator	NTR1 ag	A3A deaminase	APOBEC3A confirm	UDG A3A counter
COc1ccc(NC(=O)Cc2coc3cc(C)c(C(C)C)cc23)cc1S(=O)(=O)N1CCOCC1	.	.	.	49	.	/
CCC1(c2ccc(F)cc2)NC(=O)N(CC(=O)NCc2ccccc2Cl)C1=O (configuration not stated)	.	.	.	.	/	/
CC[N+]1(CC(O)COC2CC(C)CC(C)(C)C2)CCOCC1 (configuration not stated)	.	.	.	43	75	.
O=C1OC(c2ccc(Cl)cc2)=C/C1=C/c1cccnc1	.	.	.	62	37	.
C=CC1=C(C(=O)O)N2C(=O)[C@@H](NC(=O)/C(=N\O)c3csc(N)n3)[C@H]2SC1 (stereo in doubt)	.	.	.	89	88	/
COc1ccc(-c2nnc3sc(C4CCCCC4)nn23)cc1OC	.	.	.	49	.	/
CCOC(=O)c1[nH]c(C)c(C(=O)OCC(=O)Nc2sc3c(c2C#N)CCCCC3)c1C	.	.	.	.	/	/
O=C(Nc1ccncc1)Nc1cccc(C(F)(F)F)c1	.	.	.	.	/	/
COc1ccccc1/C=C/C=N/NC(=O)c1ccccn1	.	.	.	.	/	/
O=C(CN1C(=O)NC2(CCCCCC2)C1=O)c1ccc(OC(F)F)cc1OC(F)F	.	.	.	.	/	/
CCn1c(SC)nnc1-c1nn(-c2ccccc2)ccc1=O	.	.	.	58	66	.
Cc1ccc(OCC(=O)NNC(=O)c2ccccc2OCc2c(C)noc2C)cc1	.	.	.	.	/	/
O=C(NC1CCCCC1)N1CCC(c2nc3ccccc3[nH]2)CC1	.	.	.	.	/	/
Cn1c(CC(=O)Nc2ccccc2F)nnc1SCC(=O)N1CCOCC1	.	.	.	40	.	/
Cc1cc(F)ccc1NC(=O)C1CCCO1 (configuration not stated)	.	.	.	57	.	.
CCC(=O)Nc1cc(C(=O)O)ccc1S(=O)(=O)c1ccc(C)cc1	.	.	.	47	52	.
CCOc1ccc(NC(=O)c2cc3ccccc3cc2O)cc1	.	.	.	63	52	.
COc1ccccc1NC(=O)c1cc[n+](C)cc1	.	.	.	86	64	.
CCn1nc(NC(=O)COC)c2cc3cc(C)ccc3nc21	.	.	.	45	59	.
COc1ccc(OC)c(S(=O)(=O)Nc2cccc3ccccc23)c1	.	.	.	.	/	/
CCSCc1nnc(SCC(=O)Nc2ccc(OC)cc2)n1C	.	.	.	56	63	.
Cc1ccccc1C(=O)/C=C1/SCC(=O)N1C	.	.	.	.	/	/
COc1ccc(Nc2nc(-c3cc4cccc(OC)c4oc3=O)cs2)cc1	.	.	.	.	/	/
Cn1c(SCC(=O)NC(C)(C)C)nnc1-c1cccc(NC(=O)c2ccccc2F)c1	.	.	.	45	.	/
CCC(=O)Nc1ccc(C(=O)CSc2nc3ccc(C)cc3[nH]2)cc1	/	.	/	/	/	/
SMILES	APOBEC3G inh	AHR activator	NTR1 ag	A3A deaminase	APOBEC3A confirm	UDG A3A counter
CCn1c(/C=C/c2ccccc2)nc2ccccc21	.	.	.	.	/	/
CCOc1ccc(N(CC(=O)Nc2ccccc2)S(C)(=O)=O)cc1	.	.	.	43	64	.
Cc1nn(-c2ccccc2)c2nc(-c3ccco3)cc(C(=O)O)c12	.	.	.	67	48	.
Cn1c(SCC(=O)N2CCOCC2)nnc1-c1ccccc1	.	.	.	54	.	/
CCn1ncc(-c2ccnc3cc(C(=O)O)nn23)c1C	.	.	.	94	77	.
CCOC(=O)C(=CNc1ccc2c(c1)c1ccccc1n2CC)C(=O)OCC	.	.	.	.	/	/
CCOC(=O)N1CCN(C(=O)c2c(Cl)cnn2C)CC1	.	/	.	.	/	/
CCCCn1nc(NC(=O)COC)c2cc3ccc(C)cc3nc21	.	.	.	47	67	.
CCOC(=O)Cn1nc(C(F)F)c(Br)c1C	.	.	.	.	/	/
